# Shown are actives, neighbours in structure and some others; about 2.5% of the full set was active somewhere.
# Exocytosis inh: LAMP-1 surface exposure blockers, TALL-104 cells – cell-based, flow cytometry, MLPCN library, primary screen; TALL-104 LAMP-1 surface exposure; cells stimulated with thapsigargin and PMA; inhibition, % at 10 µM; hit rate 0.66% among 360,000; AID 651702, 2012;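 active = inhibition above about 55%, limit read from the data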
# ABCB6 inh 2: ABCB6 transporter inhibitors, primary screen, K562-ABCB6 cells, flow cytometry, MLPCN library; ATP-binding cassette sub-family B member 6 (Homo sapiens), Q9NP58; K562-ABCB6 porphyrin accumulation, 1 h; hits give low values; fluorescence ratio to DMSO, % at 10 µM; hit rate 0.19% among 360,000; AID 602162, 2011;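 active = fluorescence ratio to DMSO below 75%, the collection mean minus 3 SD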;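 note: signal is porphyrin accumulated inside mitochondria; 100% equals median channel fluorescence of DMSO control wells; lower ratio means ABCB6 inhibition with less porphyrin fluorescence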
# Target sequence (Q9NP58 whole entry, looked up): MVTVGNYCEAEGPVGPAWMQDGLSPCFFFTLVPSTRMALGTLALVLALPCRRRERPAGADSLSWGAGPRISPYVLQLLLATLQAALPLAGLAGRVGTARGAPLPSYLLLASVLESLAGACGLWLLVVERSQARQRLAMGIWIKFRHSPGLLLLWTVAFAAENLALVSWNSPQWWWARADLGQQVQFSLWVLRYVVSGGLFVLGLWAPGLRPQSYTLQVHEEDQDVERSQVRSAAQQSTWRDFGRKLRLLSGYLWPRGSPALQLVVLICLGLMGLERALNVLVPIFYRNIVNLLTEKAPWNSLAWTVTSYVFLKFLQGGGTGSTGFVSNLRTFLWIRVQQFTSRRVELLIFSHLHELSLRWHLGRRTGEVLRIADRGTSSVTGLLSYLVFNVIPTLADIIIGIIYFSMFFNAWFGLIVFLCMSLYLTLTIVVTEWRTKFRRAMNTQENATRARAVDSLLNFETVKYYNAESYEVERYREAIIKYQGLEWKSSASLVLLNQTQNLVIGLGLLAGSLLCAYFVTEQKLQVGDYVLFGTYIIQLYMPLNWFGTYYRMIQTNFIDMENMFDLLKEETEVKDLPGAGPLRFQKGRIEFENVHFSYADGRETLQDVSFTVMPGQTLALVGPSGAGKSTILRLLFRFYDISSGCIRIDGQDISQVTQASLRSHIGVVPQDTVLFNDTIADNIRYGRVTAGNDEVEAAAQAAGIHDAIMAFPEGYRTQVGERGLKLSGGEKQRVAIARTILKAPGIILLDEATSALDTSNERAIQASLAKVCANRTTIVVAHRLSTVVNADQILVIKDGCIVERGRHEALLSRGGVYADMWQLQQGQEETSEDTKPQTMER
# PG9 binder: binders of HIV-1 gp120 antibody PG9, primary screen, biochemical, TR-FRET; TR-FRET gp120-PG9 antibody binding; HIV-1 gp120 / PG9 antibody interaction; inhibition, % at 6.7 µM; hit rate 0.43% among 360,000; AID 624416, 2012; in the data active = inhibition above about 8.5%
# rCAG RNA binder: binders of r(CAG) RNA repeats, primary screen, biochemical, fluorescence; r(CAG) RNA repeat, TO-PRO-1 dye displacement fluorescence; inhibition, % at 3 µM; hit rate 1.3% among 370,000; AID 651821, 2012;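 active = inhibition above the plate cutoff, the mean of all test compounds on that plate plus 3 SD, cut at about 35% in these data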;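 note: 0% = DMSO alone and 100% = 100 µM mitoxantrone as full dye displacement; higher means more dye released from RNA so lower well fluorescence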
# rCAG binder conf: small molecules binding CAG repeat RNA – biochemical, fluorescence, confirmation. shares compounds with rCAG RNA binder. r(CAG) RNA repeat, TO-PRO-1 dye displacement fluorescence. inhibition, % at 3 µM. hit rate 70% among 4,300. AID 652065, 2013;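 active = inhibition above a per-plate cutoff, the mean inhibition of sample wells plus 3 SD, cut at about 35% in these data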;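 note: loss of TO-PRO-1 fluorescence as compound displaces dye from 1x1 AA loop RNA; 0% = DMSO only wells and 100% = 100 µM mitoxantrone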
# DNA CAG counter: displacement of TO-PRO-1 from CAG DNA duplex, counter-screen for rCAG RNA repeat binder project, biochemical, fluorescence, TO-PRO-1 dye, d(CAG) DNA oligo | shares compounds with rCAG RNA binder | d(CAG) DNA oligo TO-PRO-1 dye displacement | inhibition, % at 3 µM | hit rate 94% among 4,300 | AID 652068, 2013;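 active = inhibition above its plate's cutoff, the mean test-well inhibition plus 3 SD, cut at about 4.8% in these data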;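 note: 0% = DNA dye mix with DMSO and 100% = 100 µM mitoxantrone; hits displace the dye from DNA and so lower well fluorescence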
# dCAG dye DR: inhibitors of DNA CAG/GTC TO-PRO-1 complex, dose response, counter-screen for rCAG RNA repeat binder project, biochemical, fluorescence, TO-PRO-1 dye | shares compounds with rCAG RNA binder | DNA CAG/GTC duplex TO-PRO-1 dye displacement fluorescence | IC50, µM | hit rate 20% among 250 | AID 686960, 2013; in the data active = IC50 below about 10 µM
# Numbers without * were called inactive; i = inactive; . = no result given.
SMILES,Exocytosis inh,ABCB6 inh 2,PG9 binder,rCAG RNA binder,rCAG binder conf,DNA CAG counter,others
COC(=O)Cc1c(C(=O)OC)nnn1-c1ccc(OC)cc1,-1.5,99.0,-0.1,-0.8,.,.,
O=C(N[C@@H](Cc1cccnc1)C(=O)N1CCC[C@H]1C(=O)NCCc1ccccc1Cl)c1ccccc1,.,.,-0.8,-0.8,.,.,
NNc1nc2sc3c(c2c(=O)[nH]1)CCc1ccccc1-3,-0.1,103.0,-0.1,44.1*,14.7,8.4*,
Cc1ccc(CNC(=O)c2cc3c(s2)CS(=O)(=O)C3)cc1,0.7,100.0,-1.5,8.0,.,.,
O=C(O)CSc1cc(NS(=O)(=O)c2ccc(Br)cc2)c2ccccc2c1O,-15.9,101.0,-2.4,39.5*,57.0*,22.6*,
CC(OC(=O)c1cccc(S(=O)(=O)Nc2cccc(C(F)(F)F)c2)c1)C(=O)Nc1ccc2c(c1)OCCO2 (stereo unspecified),-0.4,99.0,-1.4,37.5*,36.0*,8.0*,
O=C(O)Cc1sc(Nc2ccc(Cl)cc2)nc1-c1cccs1,.,.,-0.3,57.8*,53.8*,29.3*,dCAG dye DR=5.96*
N#CC1(NC(=O)CSc2nnc3n2CCCCC3)CCCCC1,5.2,96.0,1.2,3.2,.,.,
CC(C)c1cc(Cn2c3ccccc3c(=O)n2C(C)Cn2cc(CCCC#N)nn2)on1 (stereo unspecified),-2.6,.,-2.4,-1.4,.,.,
CCCc1nc2ccc(Cl)cn2c1Cc1ccsc1,-0.3,99.0,0.6,1.2,.,.,
O=C1NC(=S)S/C1=C\C=C\c1ccc([N+](=O)[O-])o1,-9.9,112.0,-4.6,67.1*,70.0*,35.6*,
CC(NC(=O)CN1c2cccc3cccc(c23)S1(=O)=O)c1ccc(S(N)(=O)=O)cc1 (stereo unspecified),-2.6,99.0,-0.4,40.4*,15.8,10.3*,
O=C(c1ccc2nc(-c3ccco3)c(-c3ccco3)nc2c1)N1CCN(c2ncccn2)CC1,-1.3,102.0,-1.0,34.5*,49.4*,21.8*,
CC(C)c1ccc(/C=N/n2c(-c3ccccc3)n[nH]c2=S)cc1,-8.6,100.0,1.1,38.9*,46.4*,13.2*,
NC1=NC(=O)/C(=C/c2cn(Cc3ccccc3)c3ccccc23)S1,-1.8,92.0,-1.6,44.5*,18.0,11.4*,
CCN1C(=O)c2ccccc2S(=O)c2ccc(C(=O)NCCN(CC(C)C)CC(C)C)cc21 (stereo unspecified),11.2,94.0,-1.8,-5.5,.,.,
Cc1cc(NS(=O)(=O)c2ccc(NC(=O)/C=C/c3c(F)cccc3Cl)cc2)nc(C)n1,3.5,97.0,-2.6,43.1*,29.6,8.7*,
Cc1ccc([C@H]2C(C(=O)O)=CC[C@@H](c3ccc(C)cc3)N2S(=O)(=O)c2ccc(C)cc2)cc1,0.3,96.0,0.1,76.2*,66.7*,29.6*,
Fc1ccc(-n2ncc3c(SCc4cccnc4)ncnc32)cc1,-0.3,99.0,-2.1,-1.4,.,.,
CC(=O)Nc1ccc(NC(=O)C2CCN(S(C)(=O)=O)CC2)cc1,11.3,94.0,0.1,1.6,.,.,
CCOC(=O)C(C)N1C(=O)S/C(=C\c2ccc(-c3ccccc3C(=O)O)o2)C1=O (stereo unspecified),-3.2,96.0,-1.1,37.2*,40.2*,11.8*,
CC(=O)Nc1ccc(C=NNc2ccc(S(=O)(=O)Nc3ccccc3C(=O)O)cc2[N+](=O)[O-])cc1,-0.5,100.0,1.1,88.5*,91.8*,73.7*,
Nc1nc(-c2cccs2)c(CC(=O)O)s1,2.5,107.0,-2.4,5.7,.,.,

# Source: PubChem (several laboratories)
